# According to PubChem BioAssay AID1845226 (National Center for Advancing Translational Sciences (NCATS), 2023):
# Results filed as inconclusive are left out. Calls of active or inactive are those of the source. Calls follow the shape of the dose curve; as a rule, active = well fitted inhibition curve with a large enough effect; inconclusive = small, poorly fitted or top-dose-only effect; inactive = no such curve, though single readings can be large or run the other way.
# Test: Confirmatory fluorescence-based thiol-reactive (MSTI) qHTS assay for identification of artifact compounds
# Settings: MSTI thiol-reactivity probe, 1 h; series mostly up to 39.2 µM; activity change, negative = inhibition: at the top concentration
# In short: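 Probe solution (4 uM MSTI, 2% DMSO/PBS, pH 7.4) is dispensed, then compounds are pinned. Plates incubate for 1 h at room temperature, light-protected, before fluorescence is read at 525/598 nm.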
# Potency is read from the fitted curve at half-maximal effect.
SMILES,"activity change, negative = inhibition",Potency
CCOC(=O)C1CCN(c2nc3ccccc3nc2Cl)CC1,118% (inactive),
Cc1ccc(-c2nc3scc(CCNS(=O)(=O)c4ccc(F)c(C)c4)n3n2)cc1,49.9% (inactive),
CC1CCc2noc(NC(=O)c3ccc([N+](=O)[O-])cc3)c2C1 (stereo unspecified),,2.44 µM (active)
Cc1cc(OC(=O)c2c(C)cc(O)cc2O)cc(O)c1C(=O)O,2.87% (inactive),
COc1ccc(C2=NN(CCC(=O)NCCc3ccccc3)C(=O)CC2)cc1,54.8% (inactive),
CCOC(=O)c1ccc(N2CCN(c3ccc(F)cc3)CC2)c(NC(=O)Nc2cccc(OC)c2)c1,102% (inactive),
O=C(COc1ccccc1Cl)NCC1(N2CCOCC2)CCCCC1,34.9% (inactive),
COc1ccc(C2Nc3ccccc3C(=O)N2CC(C)(C)C)cc1COc1ccc(NC(C)=O)cc1 (stereo unspecified),43.5% (inactive),
COc1ccc(-c2ccc(CCC(=O)O)n2-c2ccccc2O)cc1,,4.33 µM (active)
CCCCOc1ccc(C2C(=O)N(C3CCCCC3)CC(=O)N2CCCC)cc1 (stereo unspecified),3.5% (inactive),
Cc1cc(C)cc(-n2c(SCC(=O)N3CCCCCC3)nc3c([nH]c4ccccc43)c2=O)c1,352% (inactive),
CCOc1ccc(CCNC(=O)c2ccc3c(c2)nc2n3CCOC2)cc1OCC,109% (inactive),
Cc1c(O)cc(O)c2c(=O)c(-c3ccc(O)cc3)coc12,0.887% (inactive),
O=S1(=O)N=C(Oc2ccc(Br)cc2)c2ccccc21,10.1% (inactive),
CC(C)c1nn2c(=O)cc(COC(=O)c3cccc(NC(=O)COc4ccc(F)cc4)c3)nc2s1,212% (inactive),
Cc1ccccc1C(=O)Nc1cc(C)c(O)c(-c2nc3ccccc3o2)c1,86.6% (inactive),

SMILES,"activity change, negative = inhibition",Potency
CC(C)C(=O)SCCCCCCC(=O)Nc1nc(-c2ccccc2)cs1,30.7% (inactive),
Cn1cc(CN(C(=O)Nc2ccc(Cl)c(Cl)c2)C2CCCCC2)c2ccccc21,81.3% (inactive),
O=C1CCC(=O)N1CO,-16.4% (inactive),
O=C(/C=C/c1ccc(O)cc1)OC[C@H]1O[C@@H](Oc2c(-c3ccc(O)cc3)oc3cc(O)cc(O)c3c2=O)[C@H](O)[C@@H](O)[C@@H]1O,5.52% (inactive),
O=C(O)Cc1cc(I)c(Oc2cc(I)c(O)c(I)c2)c(I)c1,-37.1% (inactive),
COc1ccc(-c2oc3cc(O[C@@H]4OC(CO)C(O)C(O)C4O)c(OC)c(O)c3c(=O)c2OC)cc1O (stereo partly specified),-48.7% (inactive),
O=c1c2ccccc2nc2sc(NS(=O)(=O)c3ccc4c(c3)CCC4)nn12,226% (inactive),
COc1ccccc1N1CCN(S(=O)(=O)c2c(C)nc3sc(C)c(C)n3c2=O)CC1,23.2% (inactive),
COc1ccc(CCn2c3c(c(=O)[nH]c2=S)CN(C(C)C)CN3)cc1OC,48.3% (inactive),
COc1ccc(C)cc1NC(=O)CN1C(=O)COc2ccc(S(=O)(=O)NC3CCCC3)cc21,104% (inactive),
COC(=O)c1ccc2nc(C)cc(Nc3ccc(O)cc3)c2c1,-5.75% (inactive),
Cc1cc(C)cc(NC(=O)C(CC(C)C)NC(=O)C2CCCCC2)c1 (stereo unspecified),32.1% (inactive),
Cc1ccc(C)c(N2CCN(Cc3csc(C)c3)CC2)c1,15.4% (inactive),
COc1ccc(NC(=O)Nc2cccc(-c3noc(C)n3)c2)cc1,61.9% (inactive),
CCCCCn1c(=O)[nH]c2cc(C(=O)Nc3ccc(F)cc3)ccc2c1=O,188% (inactive),
